Data published in the supplement of paper PMC10981050.
“And” between values parts separate entries of the source, which are not always exact repeats. Equal entries are not always repeated. Structures can show the parent of a compound that is named as a salt.

Experiments:
Experiment in all cases: cell viability relative to vehicle control; higher = less cytotoxic
Conditions in all cases: 10 µM
K562 = tested on: K562
In short: (§1)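 CRISPR-edited SRSF2 P95 mutant and isogenic wild-type clones of four leukaemia lines were screened against Selleck bioactive, kinase and epigenetic probe libraries, with identity-inconsistent compounds removed. Compounds were acoustically dispensed into 384-well plates at a single 10 µM dose, with 2000 cells in 50 µL medium per well. After 48 h, supernatant was removed and CellTiter-Glo luminescence was read. Viability was expressed as percent of the on-plate DMSO vehicle control, analysed in Genedata Screener.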

MARIMO = tested on: MARIMO
In short: as §1

MOLM14 = tested on: MOLM14
In short: as §1

OCI-AML2 = tested on: OCI-AML2
In short: as §1

Compound	cell viability (K562; SRSF2 genotype: SRSF2 P95H/wt)	cell viability (K562; SRSF2 genotype: SRSF2 wt/wt)	cell viability (MARIMO; SRSF2 genotype: SRSF2 P95H/wt)	cell viability (MARIMO; SRSF2 genotype: SRSF2 wt/wt)	cell viability (MOLM14; SRSF2 genotype: SRSF2 P95H/wt)	cell viability (MOLM14; SRSF2 genotype: SRSF2 wt/wt)	cell viability (OCI-AML2; SRSF2 genotype: P95H/wt)	cell viability (OCI-AML2; SRSF2 genotype: wt/wt)
COc1cc(/C=C/C(=O)O)ccc1O [Fumalic acid (Ferulic acid)]	98.4% and 103%	100%	92.1%	105%	103%	101%	92.9%	105%
C/C(=C\C(=O)OCCCCCCCCC(=O)O)C[C@@H]1OC[C@H](C[C@@H]2O[C@H]2[C@@H](C)[C@H](C)O)[C@@H](O)[C@H]1O [Mupirocin]	98.8% and 99.8%	101%	103%	103%	97.7%	103%	100%	92%
COc1cc2ncnc(Nc3ccc(O)c(Br)c3)c2cc1OC	93.8% and 101%	96.4%	85.4%	84.6%	32.4%	24.3%	61.8%	63.9%
Cc1ccsc1C(=CCCN1CCC[C@@H](C(=O)O)C1)c1sccc1C [Tiagabine]	100% and 93.4%	96.7%	91.8%	109%	97%	101%	89%	111%
C[C@H](CCC(=O)O)[C@H]1CC[C@H]2[C@@H]3CC[C@@H]4C[C@H](O)CC[C@]4(C)[C@H]3C[C@H](O)[C@]12C [Deoxycholic acid]	94.9% and 86.4%	87.3%	93.7%	103%	94.7%	95%	94.5%	93%
O=C(O)C[C@H](O)C[C@H](O)/C=C/c1c(C2CC2)nc2ccccc2c1-c1ccc(F)cc1 [Pitavastatin calcium (Livalo)]	37.4% and 50.7%	34.6%	25.3%	34.4%	32.9%	48.4%	1.41%	4.89%
CN(C)Cc1cccc(N=C(c2ccccc2)c2c(O)[nH]c3cc(C(=O)N(C)C)ccc23)c1	88.8% and 90.6%	79.6%	60.9%	63.4%	38.4%	31.6%	38.5%	36.2%
CN(C)CC/C=C1/c2ccccc2Sc2ccc(Cl)cc21 [Chlorprothixene]	80.1% and 80.7%	87.8%	78.3%	76.7%	66.2%	82.1%	66.6%	68.2%
COc1ncc(-c2cc(-c3ncc(CN4C[C@@H](C)O[C@@H](C)C4)o3)c3cn[nH]c3c2)cc1NS(C)(=O)=O	53.5% and 58.5%	61.2%	42.6%	37.1%	23.5%	27.3%	13.1%	25.8%
CCOc1nc2cccc(C(=O)OCc3oc(=O)oc3C)c2n1Cc1ccc(-c2ccccc2-c2noc(=O)[nH]2)cc1 [Azilsartan Medoxomil (TAK-491)]	97.7%	95.6%	101%	108%	105%	102%	102%	103%
CCC(=O)N1CCN(c2ccc(-n3c(=O)ccc4cnc5ccc(-c6cnc7ccccc7c6)cc5c43)cc2C(F)(F)F)CC1 [Torin 1]	46.8% and 45.3%	46.4%	64.6%	61.4%	39.8%	36.2%	41.5%	39.9%
CCc1ccc(CCOc2ccc(CC3SC(=O)NC3=O)cc2)nc1 (stereo not drawn) [Pioglitazone (Actos)]	98.5% and 116%	109%	104%	103%	102%	108%	111%	103%
O=C(NCCCn1ccnc1)c1cc(-c2ccco2)on1	87.3% and 91.7%	87.1%	68.9%	79.4%	45.7%	44.4%	77.2%	72.6%
CC(C)(CO)c1cc2cc(NC(=O)C3(c4ccc5c(c4)OC(F)(F)O5)CC3)c(F)cc2n1C[C@@H](O)CO	95.8% and 95.3%	87.5%	92.7%	109%	91.5%	91.7%	95.7%	96%
Cc1c(F)cc(C(=O)NC2CC2)cc1-c1ccc(C(=O)NCC(C)(C)C)cn1 [Losmapimod]	92% and 93.7%	97.8%	95.7%	103%	94.1%	100%	86.7%	95.5%
Nc1ncnc2c1ncn2C(C=O)OC(C=O)CO (stereo not drawn) [Adenosine Dialdehyde (ADOX)]	67.4% and 74.4%	69.3%	60.7%	59.4%	25.3%	14.5%	40.4%	42.5%
O=C(Cn1ccnc1[N+](=O)[O-])NCc1ccccc1 [Benznidazole]	96.1% and 92.1%	95.9%	96.6%	92.8%	97.1%	99.4%	103%	100%
COc1ccc(C2CC(=O)c3c(O)cc(OC4OC(COC5OC(C)C(O)C(O)C5O)C(O)C(O)C4O)cc3O2)cc1 (stereo not drawn) [Didymin]	107% and 103%	112%	108%	105%	106%	111%	104%	103%
O=C(N/N=C/c1ccc(O)c(O)c1)c1cc2ccccc2cc1O [Dynasore]	88.5% and 89.6%	96%	72.8%	78.7%	94.2%	94.4%	80%	73%
CCC(=O)NS(=O)(=O)c1ccc(-c2c(-c3ccccc3)noc2C)cc1 [Parecoxib Sodium]	102% and 91.9%	100%	101%	104%	93.4%	104%	92.3%	97.3%
C=CCc1cccc(/C=N/NC(=O)CN2CCN(Cc3ccccc3)CC2)c1O	70.5% and 67%	65.4%	25.7%	31.6%	12.3%	8.85%	19.2%	19.7%

Compound	cell viability (K562; SRSF2 genotype: SRSF2 P95H/wt)	cell viability (K562; SRSF2 genotype: SRSF2 wt/wt)	cell viability (MARIMO; SRSF2 genotype: SRSF2 P95H/wt)	cell viability (MARIMO; SRSF2 genotype: SRSF2 wt/wt)	cell viability (MOLM14; SRSF2 genotype: SRSF2 P95H/wt)	cell viability (MOLM14; SRSF2 genotype: SRSF2 wt/wt)	cell viability (OCI-AML2; SRSF2 genotype: P95H/wt)	cell viability (OCI-AML2; SRSF2 genotype: wt/wt)
CCN(CC)CCOC(=O)C(c1ccccc1)c1ccccc1 [Adiphenine HCl]	97.9% and 89.7%	85.9%	85.1%	96.3%	89%	94.3%	92.4%	81.1%
CCC(C(=O)O)c1ccc(N2Cc3ccccc3C2=O)cc1 (stereo not drawn) [Indobufen]	92.1% and 90.3%	102%	91.3%	100%	96.6%	101%	92.2%	98.3%
CC(C)c1ccccc1Cc1cc(C(=O)Nc2ccc(S(=O)(=O)c3ccccc3C(C)(C)C)cc2)c(O)c(O)c1O	8.56% and 5.5%	7.92%	17.6%	18.2%	4.45%	1.48%	2.91%	8.83%
O=C(O)CSCC(=O)NC1CCSC1=O (stereo not drawn) [Erdosteine]	101% and 96.3%	97.8%	101%	102%	97.8%	98%	89.9%	96.9%
O=C(O)c1cc2cccc([N+](=O)[O-])c2[nH]1	103% and 105%	103%	98.9%	107%	106%	101%	111%	111%
COc1ccc(/C=C/c2cc(O)cc(O[C@@H]3O[C@H](CO)[C@@H](O)[C@H](O)[C@H]3O)c2)cc1O [Rhapontin]	86.2% and 86.1%	92.3%	85.4%	99.8%	90.7%	99.3%	89.1%	95.5%
Cc1nc(Nc2cnn(C3CCNCC3)c2)nc2c1N(C)C(=O)c1cc3ccccc3cc1N2C	56% and 67.5%	60.7%	50.7%	63.7%	15.9%	5.53%	19.2%	22%
COC(=O)[C@H](CC(C)C)NC(=O)c1ccc(NC[C@@H](N)CS)cc1-c1cccc2ccccc12 [GGTI 298 TFA salt]	7.41% and 14.8%	31.9%	55%	51.1%	41%	50.6%	40.6%	37.7%
COc1cc(C2Oc3cc([C@H]4Oc5cc(O)cc(O)c5C(=O)[C@@H]4O)ccc3OC2CO)ccc1O (stereo partly drawn) [Silibinin (Silybin)]	95% and 94%	92.2%	97.5%	110%	98.8%	98.4%	104%	116%
CCc1ccc(OCc2ccccc2C(=O)Nc2ccc3nc(C)cc(N)c3c2)cc1	0.54% and 0.5%	0.47%	0.43%	0.59%	0.48%	0.57%	0.44%	0.53%
Cc1ccc(-n2nc(C(C)(C)C)cc2NC(=O)NCc2cc(F)ccc2Oc2ccc3c(cnn3CCO)c2)cc1 [Pexmetinib (ARRY-614)]	17.1% and 26.4%	23.6%	68%	69.4%	32.8%	25.9%	50%	54.4%
NC(=S)N/N=C/c1ncccc1N [Triapine]	75.8% and 77.5%	76.5%	20.1%	15.3%	6.66%	1.54%	13.1%	15.1%
CO[C@H]1C[C@@H]2CC[C@@H](C)[C@@](O)(O2)C(=O)C(=O)N2CCCC[C@H]2C(=O)O[C@H]([C@H](C)C[C@@H]2CC[C@@H](OP(C)(C)=O)[C@H](OC)C2)CC(=O)[C@H](C)/C=C(\C)[C@@H](O)[C@@H](OC)C(=O)[C@H](C)C[C@H](C)/C=C/C=C/C=C/1C [Deforolimus (MK-8669)]	71.2% and 68.8%	70.8%	75%	75%	54.2%	60.8%	67.5%	64%
CCCC(CCC)C(=O)O [Valproic acid sodium salt (Sodium valproate)]	95% and 89.8%	102%	84.2%	91.5%	93.2%	93.7%	89.8%	95.9%
Cc1c(C(=O)Nc2ccc(N3C[C@@H](C)O[C@@H](C)C3)nc2)cccc1-c1ccc(OC(F)(F)F)cc1 [LDE225 (NVP-LDE225, Erismodegib)]	82.9% and 91.2%	91.9%	86.2%	102%	87.7%	95.9%	77.6%	85%
COc1nccc(-c2c(-c3ccc(F)cc3)ncn2C2CCC(O)CC2)n1 (stereo not drawn)	96.5% and 98.5%	89.3%	98.3%	110%	107%	107%	107%	107%
C[C@H]1O[C@@H](n2cc(F)c(=O)[nH]c2=O)[C@H](O)[C@@H]1O [Doxifluridine]	102% and 95%	92.1%	100%	104%	96.5%	105%	97.3%	99.7%
CCOc1nc2cccc(C(=O)O)c2n1Cc1ccc(-c2ccccc2-c2nnn[nH]2)cc1 [Candesartan (Atacand)]	91% and 88.3%	89.3%	91.7%	100%	94.7%	93.5%	83.1%	87.3%
CC1(C)CC(=O)c2c(C(F)(F)F)nn(-c3ccc(C(N)=O)c(N[C@H]4CC[C@H](O)CC4)c3)c2C1	23.7% and 29.5%	27.1%	30.9%	25.9%	3.24%	4.55%	13.9%	21.4%
CN1CCN(Cc2ccc(Nc3ncc(Cl)c(Nc4ccccc4S(=O)(=O)N(C)C)n3)cc2)CC1	42.8% and 43%	47.6%	30.3%	4.7%	11.3%	0.64%	2.24%	10.3%
